Results filed as inconclusive are left out. A call without a number means that no potency is given here. Activity calls are given as the source filed them. The call rests on the fitted dose curve; in most records, active means well fitted inhibition curve with a large enough effect; inconclusive means small, poorly fitted or top-dose-only effect; inactive means no such curve, though single readings can be large or run the other way.
biological target: Luciferin 4-monooxygenase (Photinus pyralis) (UniProt P08659); test: Confirmatory firefly luciferase (FLuc) qHTS assay for identification of artifact compounds; conditions: purified FLuc enzyme, luminescence, 5 min; series mostly up to 38.9 µM
Procedure, shortened: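 Compounds were preincubated 15 min at room temperature with 10 uM D-luciferin and 10 uM ATP in Tris acetate pH 7.6. 10 nM Photinus pyralis luciferase was then added, and luminescence was read after 5 min.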
Potency means the concentration at half of the fitted maximal effect.

Structure (SMILES) | Potency
CC(C)(C)C(=O)OCC(=O)[C@H]1CC[C@H]2[C@@H]3CCC4=CC(=O)CC[C@]4(C)[C@H]3CC[C@]12C | inactive
COc1ccc(-c2ccc(=O)n(CC(=O)Nc3ccc(OC)c(OC)c3)n2)cc1 | inactive
CN[C@@H]1[C@@H](O[C@H]2O[C@H](CO)[C@@H](N)[C@H](O)[C@H]2O)O[C@H]2C[C@@H](N)[C@@H](O[C@H]3[C@H](O)[C@@H](O)[C@H](N)C[C@@H]3N)O[C@@H]2[C@@H]1O | inactive
O=C(Nc1cc(-c2ccc(Cl)cc2)no1)c1ccc(F)cc1 | inactive
CO[C@H]1[C@@H](O)[C@H](N)[C@@H](O[C@H]2O[C@H]([C@H](C)N)CC[C@H]2N)[C@H](O)[C@@H]1N(C)C(=O)CN | inactive
COc1cccc(NCc2ccc(O)c3ncccc23)n1 | inactive
CCCc1nn2cc(-c3ccc(C)c(C)c3)nc2s1 | 770 nM (active)
COc1ccccc1NC(=O)CSC1=Nc2ccccc2C2=NC(CC(=O)NCc3ccccc3)C(=O)N12 (configuration not stated) | inactive
CN(C)[C@@H]1C(=O)C(C(=O)NCN2CCCC2)C(=O)[C@@]2(O)C(=O)C3C(=O)c4c(O)cccc4[C@@](C)(O)[C@H]3C[C@@H]12 (some centres not stated) | inactive
O=C1c2ccccc2C(=O)N1c1cccc2cnccc12 | inactive
C[C@@H]1CC2(OC3C[C@@]4(C)C5=CC[C@H]6C(C)(C)C(O[C@@H]7OC[C@@H](O)[C@H](O)[C@H]7O)CC[C@@]67C[C@@]57CC[C@]4(C)C31)OC(O)C1(C)OC21 (some centres not stated) | inactive
CCOc1ccccc1NC(=O)CSc1nc2c(oc3ccccc32)c(=O)n1-c1ccc(F)cc1 | inactive

From PubChem BioAssay AID1845227 (National Center for Advancing Translational Sciences (NCATS), 2023)
